Vaccinia Venus: inhibitors of vaccinia virus (Venus reporter) | Vaccinia virus Venus reporter expression, fluorescence | Potency, µM (doses to about 36.5 µM), for the others: at the top dose activity change, negative = inhibition, usual class: inhibitors | 330,000 compounds, 0.46% hits | AID 720580; calls by dose curve; tested in A549 cells; also: potency is read from the fitted curve at half-maximal effect; nearly all actives have a fitted effect of over 30% in size
HCV inhibitor: inhibitors of hepatitis C virus infection | Potency, µM (series often up to 41.8 µM), inactives show at the top dose activity change, negative = inhibition, most hits filed as inhibitors | Huh7.5.1 HCVcc-Cre infection, luciferase reporter, 44 h | 340,000 compounds, 3.4% hits; also: potency is read from the fitted curve at half-maximal effect
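After 44 h co-culture of compound, cells and HCVcc-Cre (~0.5 moi), substrate is added for 15 min at room temperature and luciferase measured over 15 sec. Cells were seeded at 1,000/well and pre-cultured 4 h.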
HCMV inh: human cytomegalovirus inhibition | HFF cells, HCMV-luciferase reporter, 72 h; active compounds read low | activity change, negative = inhibition, % at 57.5 µM | 410,000 compounds, 4.5% hits | AID 1259415; in the data active = activity change below about -60%; inconclusive = no clear call, values can overlap the other calls; inactive = above about -39%
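Human foreskin fibroblasts infected with luciferase-reporter HCMV at MOI 1 PFU/cell, compounds at two doses. Luciferase measured 72 h post infection; normalized to buffer-only basal and Salinomycin (10uM) controls.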
VACV mCherry inh: inhibitors of vaccinia virus infection (mCherry reporter signal). Vaccinia virus mCherry reporter infection, fluorescence. Potency, µM (titrated, usually from 36.5 µM), inactives show at the highest dose activity change, negative = inhibition, actives largely listed as inhibitors. 310,000 compounds, 0.63% hits. AID 720579; calls by dose curve; tested in A549 cells; also: potency is read from the fitted curve at half-maximal effect; nearly all actives have a fitted effect of over 35% in size
FMDV antiviral: antivirals against foot and mouth disease virus; FMDV antiviral cell-based qHTS; Potency, µM (top dose mostly 57.9 µM), inactives show at the highest dose activity change, negative = inhibition, hits mostly inhibitors; 410,000 compounds, 1.2% hits; AID 1159524; calls by dose curve; tested in HEK293T cells; also: read-out not given here; potency is read from the fitted curve at half-maximal effect; nearly all actives have a fitted effect of over 45% in size
Sm TGR block: S. mansoni TGR enzyme inhibition | 360,000 compounds, 3% hits | purified TGR, DTNB reduction, TNB absorbance 405 nm | AID 485364 | Q962Y6 | Potency, µM (highest dose often 114 µM), inactives show at the highest dose activity change, negative = inhibition, actives largely listed as inhibitors; also: potency is read from the fitted curve at half-maximal effect; nearly all actives have a fitted effect of over 60% in size
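TGR 20 nM + NADPH 100 uM (dispensed conc.), cpd preinc 15 min RT; start with NADPH (500 uM addition) then DTNB (15 mM addition). Kinetic TNB absorbance, 405 nm filter. Four-parameter Hill fit across titration.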
* = called active by the depositor; i = inactive; ? = inconclusive; . = no result given; [ ] = remark or other dose. Shown are actives, neighbours in structure and some others; about 9.3% of the full set was active somewhere. Unless noted, calls follow the shape of the dose curve; as a rule, active = well fitted curve in the direction sought with a large enough effect; inconclusive = small, poorly fitted or top-dose-only effect, or another doubt; inactive = no such curve, though single readings can be large; an effect the other way counts as inactive or inconclusive. % is scaled to controls: 0 for no effect and ±100 for the full control effect.

SMILES	Vaccinia Venus	HCV inhibitor	HCMV inh	VACV mCherry inh	FMDV antiviral	Sm TGR block
COc1cc(C(C)=O)ccc1COc1ccc(C(=O)OCC(=O)NC(C)(C)C)cc1OC	-20.1%	2.2%	-36.4	i	20µM*	0.9%
CN(Cc1ccccc1)S(=O)(=O)c1ccc(NC(=S)NC(=O)C2CCCCC2)cc1	-26.8%	10µM*	-5.7	?	-16.3%	5.7%
O=[N+]([O-])c1ccc(N2CCc3ccccc3C2)cc1	.	-18.9%	-102.2*	.	34.0%	1.8%
COc1ccc(CN2C(=O)C(Cc3ccccc3)Nc3ncnc(N4CCN(c5ccccc5)CC4)c32)cc1 (stereo not given)	-29.1%	3.16µM*	?	-22.2%	0.1%	?
COc1cc(C2c3[nH]c4ccccc4c3CCN2Cc2cn(C)nc2C)ccc1F (stereo not given)	-10.4%	-5.0%	-2.2	?	-1.0%	-26.9%
COc1cc(CN2C(=O)C(C)ON=C2c2cccs2)cc(OC)c1 (stereo not given)	2.6%	.	-21.9	30.4%	-20.2%	.
Cc1ccc(C)c(/C(O)=C2/C(=O)C(=O)N(CCN3CCOCC3)C2c2ccc(C)o2)c1 (stereo not given)	-16.1%	18.4%	4.3	-28.2%	42.3%	?
CCOc1cc(/C=N/NC(=O)c2ccccn2)ccc1OC(=O)c1ccc(F)cc1	-9.5%	20.6%	16.0	-9.9%	-3.0%	50.1µM*
COc1ccc(OCCOc2ccc(N(C)S(=O)(=O)c3ccccc3)cc2)cc1	.	11.2µM*	-3.8	.	?	-2.9%
OCCCc1nc2n(n1)C(c1cccc(Cl)c1)C=C(c1ccccc1)N2 (stereo not given)	-20.3%	.	-12.4	-13.0%	-17.1%	-13.6%
C#CCOCCOCCOCCNc1nc(N2CCN(C(=O)CCCCCCCCCCNC(=O)[C@@H](CCC(=O)O)n3cc(CCCCCN)nn3)CC2)nc(N2CCN(C(=O)CCCCCCCCCCNC(=O)[C@@H](CCC(=O)O)n3cc(CCCCCN)nn3)CC2)n1	-16.9%	4.0%	?	i	-18.3%	?
CCOC(=O)c1cnc(SCC(=O)OC)nc1N	.	15.7%	-4.5	.	40.3%	0.0%
CCc1ccc2c(c1)C(NC(C)=O)C(=O)N2CCN1CCOCC1 (stereo not given)	-1.8%	11.1%	76.8	i	-15.8%	89.1µM*
O=C(NCCc1ccccc1)c1nn(-c2ccccc2F)nc1CO	-14.4%	.	-25.8	-11.1%	0.0%	-1.1%
NC(=O)NC(=O)CSc1nnc(-c2ccc(Cl)cc2)n1CC1CCCO1 (stereo not given)	-12.5%	11.5%	0.3	-10.8%	11.5%	1.3%
O=C(CCc1nc(-c2ccccc2F)no1)NC1CCCCC1	-23.7%	-14.3%	-8.4	-8.8%	.	1.7%
Nc1nc(C2CC2)c(Sc2sc(N)nc2C2CC2)s1	?	-6.6%	-72.4*	.	25.1µM*	4.3%
C=CCn1c(C)c(C(=O)OCC)c2cc(O)c3ccccc3c21	-5.1%	-19.1%	28.4	-23.8%	13.5%	-9.0%
CCOC(=O)c1cnc2c(C(F)(F)F)cccc2c1N1CCOCC1	-29.9%	?	?	.	31.6µM*	0.7%
CC(C)c1ccc(NC(=O)C2Cc3c(-c4ccccc4Oc4ccccc4)ccnc3O2)cc1 (stereo not given)	15.8%	.	-60.8*	1.1%	-18.3%	.
CCCCn1nnnc1C(c1cc2ccccc2o1)N1CCN(c2cc(C)nc3ccccc23)CC1 (stereo not given)	-11.6%	.	-103.1*	-19.3%	-17.5%	.
CCCN(C(=O)c1cc2c(s1)-c1ccccc1OC2)c1ccccc1F	-6.8%	.	-8.2	-15.0%	-15.2%	-0.1%
CC(=O)Nc1c(C(=O)N2CCCCCC2)cnn1-c1ccccc1	-12.1%	14.8%	-0.9	i	3.2%	-21.4%
Cc1cc(C)n(CCCN2CCC(C(=O)Nc3cccc(-c4cccc(F)c4)c3)CC2)n1	?	?	-99.8*	?	?	1.1%
CC(C)S(=O)(=O)c1ccc(C(=O)Nc2ccc(F)cc2F)cn1	-12.4%	-3.4%	-10.2	-16.1%	-0.3%	1.4%
SMILES	Vaccinia Venus	HCV inhibitor	HCMV inh	VACV mCherry inh	FMDV antiviral	Sm TGR block
CCCN1C(=O)SC(CC(=O)Nc2ccccc2)C1=O (stereo not given)	-14.1%	24.6%	?	-14.9%	2.4%	0.5%
Cc1ccc(CCNC(=O)CN2C(=O)COc3ccc(S(=O)(=O)N4CCCC4)cc32)cc1	-15.6%	.	-87.5*	i	-6.8%	7.7%
COc1ccccc1N1C(=O)CC(N2CCN(c3ccc(F)cc3)CC2)C1=O (stereo not given)	.	3.8%	-14.6	.	-19.4%	44.7µM*
Cc1c(CCOC(=O)C23CC4(C)CC(C)(CC(C)(C4)C2)C3)sc[n+]1CC(=O)c1ccccc1	?	11.5%	-100.5*	?	28.2µM*	.
CCOc1cc(N2CCOCC2)c(OCC)cc1NC(=O)CN1C(=O)C2CC=CCC2C1=O (stereo not given)	-0.6%	-3.9%	-16.6	-10.7%	-15.8%	2.4%
CCC(C#CCN1CCCCC1)(CC)OCCC#N	-19.1%	19.5%	-4.1	.	-14.8%	0.1%
COc1ccccc1CNC(=O)Cn1nc(C)n2cccc2c1=O	-3.7%	.	16.5	-9.5%	-1.9%	6.0%
COC(=O)C(NC(=O)c1ccc(F)cc1)(Nc1ncc(S(=O)(=O)c2ccc([N+](=O)[O-])cc2)s1)C(F)(F)F (stereo not given)	?	?	-1.1	11.2µM*	12.6µM*	1.7%
Cc1cc(C)n(-c2ccc(C(=O)Nc3ccc(S(=O)(=O)N(C)C)cc3)cc2)n1	-22.2%	?	-97.2*	-4.4%	?	-3.9%
NC(=O)CCn1c(C(=O)c2cc(Cl)c(N)c(Cl)c2)c2ccccc2[n+]1[O-]	-13.9%	6.0%	-38.9	?	0.0%	4.2%
COc1ccccc1Nc1ncc2c(n1)CCN(CC(C)C)C2	-5.6%	.	61.3	-9.5%	38.4%	0.4%
CCC(=O)NC(=S)Nc1ccc(NC(=O)c2cccc([N+](=O)[O-])c2C)cc1	-6.8%	?	?	-19.9%	-10.2%	-28.5%
COc1ccc(Cn2c(=O)n(Cc3ccco3)c(=N)c3c4c(sc32)COC(C)(C)C4)cc1	?	12.6µM*	-24.5	.	-22.9%	-2.6%
COc1ccccc1C(=O)NCCC(=O)N1CCCCCCC1	-4.2%	28.3%	-24.3	-11.3%	-13.1%	-4.9%
Cc1ccc(NC(=O)C(C)Sc2nnc(C)n2CC2CCCO2)cc1 (stereo not given)	16.5%	11.3%	-71.1*	-2.5%	-7.6%	6.8%
CCn1c(COc2ccc(=O)n(-c3ccccc3)n2)nnc1SCc1cccc(OC)c1	.	17.3%	-0.7	.	1.1%	4.0%
CCCCN(CC)CCOc1cccc2ccccc12	?	.	.	?	39.8µM*	.
COc1cc(/C=N/NC(=O)c2ccncc2)cc(OC)c1OC	0.3%	10.7%	31.1	i	8.3%	9.9%
C#CCOc1ccc(C2C3=C(CC(C)(C)CC3=O)N(CC(=O)O)C3=C2C(=O)CC(C)(C)C3)cc1OC	.	0.8%	-3.3	.	1.3%	35.5µM*
CN1CCN(c2nc(-c3ccoc3)nc3ccccc23)CC1	.	.	.	.	-21.1%	.
